The record followed here is PMC6522510 (Nature Communications, 2019).

Test systems include CHRF288-11; CMK; CMS; M07e; ML-2; MOLM-13; MV4-11; U937.
Holding throughout (conditions): 72 h, relative to cycloheximide control, log10 luminescence

In the assay with CHRF288-11, `C[C@]12CC[C@@H]3c4ccc(OC(=O)N(CCCl)CCCl)cc4CC[C@H]3[C@@H]1CC[C@@H]2OP(=O)(O)O` [SJ000518944-1, ES[…] SODIUM] returned a CHRF288-11 %inh of 1.087%. In addition, in the assay on CMK, the CMK %inh is -3.517%. The CMS %inh with CMS is given as -0.5738%. Besides, the M07e %inh in the assay with M07e stood at 1.122%. This compound returned an ML-2 %inh in the assay with ML-2 of 0.1396%. In the assay with MOLM-13, this compound gave an MOLM-13 %inh of 1.341%. This compound came in with an MV4-11 %inh in the assay with MV4-11 of 2.919%. Further, in the assay with U937, the U937 %inh was -1.233%.
